In the OligoGym collection one finds sensor-assay potency score (higher = more potent) data, which are given here for 39 sequences.
Note: reference of the scale not given here.

For the first test, the target named is C2orf57. Kind of test: pooled miR-30 sensor sort-seq; sequence = guide strand. Conditions: shRNA.
TTGTCCTTGCGTCTTGAACCTG returned a sensor-assay potency score (higher = more potent) of -1.12.

In turn, TAAAGCTTCAGCTTCAGGGTGT yielded a sensor-assay potency score (higher = more potent) of 0.632. Still for that read-out and setting: the same measure for ATTTGTGACATCTTGTCTTTAC: -1.19. The same measure, in the same setting: the same measure for TGTCCTTGCGTCTTGAACCTGC: 0.175.

A further test addresses C2orf70. The test is described as above. The note with it: shRNA.
For the sequence TTGGTGGAGAAGATGGTGGGGA, the sensor-assay potency score (higher = more potent) worked out at 0.218. TAGAAATTCGTAAGCTCTGTGG returned a sensor-assay potency score (higher = more potent) of -0.326.

TAAAAGGTGCCACTTCTTCTTT yielded a sensor-assay potency score (higher = more potent) of -0.951.

For the sequence TAGCAGTCTCTCTTTTTCCGCT, the sensor-assay potency score (higher = more potent) is -0.538. TTGTCTTGATAGTACTTCCGAT came in with a sensor-assay potency score (higher = more potent) of -0.575. Take TAGGTCTTCAGGTTCTCGGGGG: the sensor-assay potency score (higher = more potent) amounted to 0.319. TTGATAGTACTTCCGATGCTGC: the sensor-assay potency score (higher = more potent) was -0.858.

TAGTCTTAAAAGGTGCCACTTC: the sensor-assay potency score (higher = more potent) was -0.307. TGTCTTGATAGTACTTCCGATG yielded a sensor-assay potency score (higher = more potent) of -1.09. The same measure, in the same setting: the same measure for TTGAACTCGGTCAGTAGGGTGC: -0.0549; for TACTTGAGGGTGGTGGTGCCGT: -0.758. Same read-out and setting: the same measure for TTCGTAAGCTCTGTGGAGCGAT: -0.412.

Another test addresses C2orf76. The description is as above. Conditions: shRNA.
TTTGTAGTTCTTATAATCTTCT gave a sensor-assay potency score (higher = more potent) of -0.217. On the same count and under the same terms, the same measure for TTTCAGAGTGCTGTCTTCTTTC: 0.204; for TCTTCTTTCAGCAGGAGTCTTT: -0.508. Still for that read-out and setting: the same measure for TTCGTCATCTTCCAAACTCAAC: -1.74; for TTTCACTGGCGATTCCAGCTGC: 0.205. On the same count and under the same terms, the same measure for TATAATTTCTGAATGGTGGTGG: 1.01.

On to TAAAGGGATATCTTGCTTTAGA, for which the sensor-assay potency score (higher = more potent) is -0.915.

Turning to TGTAGTTCTTATAATCTTCTTC, the sensor-assay potency score (higher = more potent) is 0.298.

Take TTGTCTTTGATTTATGTGCTTG: the sensor-assay potency score (higher = more potent) is -0.405. Turning to TTTGTCTTTGATTTATGTGCTT, the sensor-assay potency score (higher = more potent) is -0.117. The same measure, in the same setting: the same measure for TATCTTGCTTTAGAAATACGAT: -1.11.

The next test concerns the target C2orf79. The test is described as above. Conditions: shRNA.
Sequence TTTAGGGTGGTCTCATCTGGGG returned a sensor-assay potency score (higher = more potent) of -0.919. On the same count and under the same terms, the same measure for TTCTGTTGCAGGGTCTCGGCCA: -0.447; for TTGCTCAAGCCACAGCATGTGG: -1.1. In turn, TAACACCAAGTATTGTACCAGG came in with a sensor-assay potency score (higher = more potent) of -0.742. Still for that read-out and setting: the same measure for TTAGGGTGGTCTCATCTGGGGC: -1.64.

Turning to TAGATCCTTTCGTAACACCAAG, the sensor-assay potency score (higher = more potent) was -1.46.

For the sequence TATTGTACCAGGACCTGCGGCT, the sensor-assay potency score (higher = more potent) is -0.203. The same measure, in the same setting: the same measure for TTGTGATAGATCCTTTCGTAAC: -1.71; for TACAAGTGGCGATATTCTCTGG: -0.432. The same measure, in the same setting: the same measure for TTCGTAACACCAAGTATTGTAC: -0.56. Sequence TTTCGTAACACCAAGTATTGTA came in with a sensor-assay potency score (higher = more potent) of 0.279.

For the sequence TCTTCTGTTGCAGGGTCTCGGC, the sensor-assay potency score (higher = more potent) is -1.21.
